About 83,000 compounds went through this panel and 20% of them were active in at least one assay; those are over-represented in the sample as a whole.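 Results are percent growth after 48 hours of single-concentration exposure. 100 means growth as in untreated cells, lower positive values show inhibition; negative values down to -100 show cell death.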 Calls of active or inactive are those of the source. How the source made its calls: active means growth percent below 10; inactive means the rest.
Key:
Experiment in all cases: NCI-60 one-dose screen, 48 h (100 = growth as untreated, 0 = no growth, -100 = all killed)
Conditions in all cases: 10 µM unless noted
[1] = system: NCI-H23 lung
[2] = system: NCI-H226 lung
[3] = system: NCI-H322M lung
[4] = system: HOP-62 NSCLC
[5] = system: NCI-H460 lung
[6] = system: HOP-92 NSCLC
[7] = system: NCI-H522 lung
[8] = system: A549/ATCC NSCLC
[9] = system: 786-0 renal
[10] = system: COLO 205 colon
[11] = system: DU-145 prostate
[12] = system: K-562 leukemia
[13] = system: MALME-3M melanoma
[14] = system: MDA-MB-231 breast
[15] = system: RXF 393 renal
[16] = system: SF-268 CNS
[17] = system: SF-295 CNS
[18] = system: SF-539 CNS
[19] = system: UACC-257 melanoma
[20] = system: M14 melanoma

Measured: growth

COc1ccc(C(=O)/C=C/c2c(C(F)(F)F)nc3ccccn23)cc1OC
active: [1] 0.445% | [5] -33.6% | [6] 5.04% | [10] -1.6% | [11] 4.16% | [16] 5.35% | [17] 0.39% | [18] -13.3%
inactive: [2] 79.4% | [3] 24% | [4] 11.1% | [7] 10.8% | [8] 43.1% | [9] 10.3% | [12] 11.4% | [13] 41.5% | [14] 26.2% | [15] 14.8% | [19] 30.5% | [20] 14.8%

COc1ccc(\C=N/N=C(N)/C(N)=N\N=C/c2ccc(OC)cc2)cc1
inactive: [1] 95.6% | [2] 96.1% | [3] 123% | [4] 97.8% | [5] 108% | [6] 92.5% | [7] 87.5% | [8] 113% | [9] 123% | [10] 107% | [11] 113% | [12] 99.9% | [13] 106% | [14] 107% | [15] 96.9% | [16] 100% | [17] 97.3% | [18] 92.7% | [19] 121% | [20] 111%

N#CSCC1CC(O)(c2ccccc2)CC(c2ccc(F)cc2)O1 (stereo not given)
inactive: [1] 20.5% | [3] 50.9% | [6] 29.6% | [8] 27.8% | [10] 16.6% | [12] 20.7% | [13] 29.1% | [18] 21% | [19] 69.1%
active: [2] -7.79% | [4] -36.8% | [5] -28.9% | [7] -57% | [9] 0.242% | [11] -27.8% | [14] -1.42% | [15] -35.3% | [16] -26.3% | [17] -17.2% | [20] -35.6%

CCOC(=O)c1cc2c(n1C)-c1nc(NC(C)=O)sc1CCC2
inactive: [1] 76.1% | [2] 69.1% | [3] 76.2% | [4] 74.6% | [5] 95.5% | [6] 48.4% | [7] 60.9% | [8] 64.8% | [9] 84.6% | [10] 96.4% | [11] 94.3% | [12] 96.6% | [13] 108% | [14] 55.1% | [15] 83.1% | [16] 77.4% | [17] 84.1% | [18] 83.2% | [19] 67.8% | [20] 89.1%

CC(=O)Oc1ccc(C)cc1C
inactive: [1] 103% | [2] 107% | [3] 108% | [4] 105% | [5] 115% | [6] 105% | [7] 101% | [8] 100% | [9] 100% | [10] 125% | [11] 110% | [12] 101% | [13] 104% | [14] 104% | [15] 114% | [16] 104% | [17] 106% | [18] 99% | [19] 106% | [20] 103%

COC(=O)CC[C@H](C)[C@H]1CC[C@H]2[C@@H]3CC[C@@H]4CC5(CC[C@]4(C)[C@H]3CC(=O)[C@]12C)Nc1ccccc1NC5=NC(C)(C)C (stereo not given in full)
inactive: [1] 72.8% | [2] 65.4% | [3] 95.6% | [4] 84.3% | [5] 85.5% | [7] 75.8% | [8] 82.3% | [9] 81.1% | [10] 66.4% | [11] 90.2% | [12] 42.2% | [13] 109% | [14] 86.7% | [15] 84.7% | [16] 84.1% | [17] 84% | [18] 90.8% | [19] 77.2% | [20] 84.9%
active: [6] -2.12%

CN(C)CCNC(=O)c1ccc(-c2nc3ccc4[nH]ncc4c3c3c2C2CCC3C2)cc1 (stereo not given)
inactive: [1] 32.2% | [2] 49.3% | [3] 58.8% | [4] 46.6% | [5] 11.8% | [6] 101% | [8] 14.2% | [9] 28.3% | [10] 18.6% | [11] 20.8% | [12] 20.7% | [13] 28.1% | [16] 16.8% | [17] 40.9% | [18] 18.5% | [19] 58.7% | [20] 31.3%
active: [7] -28.8% | [14] 2.4% | [15] -30.9%

COc1ccc(C(=O)C/C(=C\c2ccc(Cl)cc2)C(=O)NCc2ccccc2)cc1
inactive: [1] 90.6% | [2] 73.4% | [3] 84.5% | [4] 82.6% | [5] 74.4% | [6] 86.2% | [7] 60.7% | [8] 84.7% | [9] 99.2% | [10] 108% | [11] 103% | [12] 62.4% | [13] 79.8% | [14] 81.3% | [15] 91.6% | [16] 86.3% | [17] 101% | [18] 94.4% | [19] 70.7% | [20] 94.8%

Nc1c(C(=O)Nc2ccccc2F)sc2nc3c(cc12)CCCC3
active: [18] 6.85%
inactive: [1] 51.2% | [2] 63.5% | [3] 63.1% | [4] 23.7% | [5] 12% | [6] 11.9% | [7] 23% | [8] 39.5% | [9] 33.2% | [10] 13% | [11] 26.8% | [12] 14.1% | [13] 62.9% | [14] 45.1% | [15] 39.2% | [16] 50.4% | [17] 21.9% | [19] 61.6% | [20] 33.5%

COC1/C=C/OC2(C)Oc3c(C)c(O)c4c(O)c(c(/C=N/Nc5ccc([N+](=O)[O-])cc5[N+](=O)[O-])c(O)c4c3C2=O)NC(=O)C(C)=C/C=C/C(C)C(O)C(C)C(O)C(C)C(OC(C)=O)C1C (stereo not given)
active: [1] 4.25% | [2] -57.2% | [6] -60.8% | [7] -42.5% | [12] 4.82% | [14] -7.83% | [15] -74.3% | [18] -2.39%
inactive: [3] 93.9% | [4] 42.2% | [5] 59.5% | [8] 82.9% | [9] 24.4% | [10] 24.9% | [11] 39.4% | [13] 29.2% | [16] 13.8% | [17] 81.1% | [19] 34.6% | [20] 11.4%

O=C(C[C@]1(O)C(=O)Nc2ccccc21)c1cccc(C(F)(F)F)c1
inactive: [1] 92.5% | [2] 86.3% | [3] 84.4% | [4] 78.8% | [5] 97.4% | [6] 77.3% | [7] 87.1% | [8] 99.2% | [9] 95.7% | [10] 89.5% | [11] 99.2% | [12] 96% | [13] 83.1% | [14] 91% | [15] 101% | [16] 85.8% | [17] 96.3% | [18] 88% | [19] 99.7% | [20] 93.1%

NC(=O)c1cc(I)ccc1NC(=O)/C=C/c1ccccc1
inactive: [2] 56.8% | [3] 33.8% | [8] 33.7% | [9] 26% | [10] 15.3% | [13] 42.7% | [14] 31.6% | [15] 19.3% | [16] 29.9% | [19] 69.7% | [20] 19.2%
active: [1] 9.27% | [4] -35.5% | [5] 1.75% | [6] 0.535% | [7] -18.7% | [11] -7.97% | [12] 1.5% | [17] -18.4% | [18] -22%

Cc1ccc(CNc2ccc3nc(CCC4CCCCC4)[nH]c3c2)cc1
active: [6] 0.719% | [7] 9.99% | [10] -30% | [12] 5.06%
inactive: [1] 30.6% | [2] 43.2% | [3] 92.3% | [4] 73% | [5] 58.4% | [8] 63.3% | [9] 52.2% | [11] 71.8% | [13] 22.4% | [14] 53.1% | [15] 36.2% | [16] 71.2% | [17] 61.1% | [18] 64.6% | [19] 66.8% | [20] 37.4%

CC(=O)/C(=C\c1c(-c2ccccc2)[nH]c2ccccc12)S(C)(=O)=O
inactive: [1] 33.7% | [2] 69.1% | [3] 58.2% | [4] 50.5% | [6] 42% | [7] 29.6% | [8] 42.8% | [9] 22.8% | [10] 21.2% | [11] 13.2% | [13] 32.9% | [14] 32.3% | [16] 41.6% | [19] 59.8%
active: [5] 4.15% | [12] -25.7% | [15] -5.08% | [17] 3.77% | [18] -34.8% | [20] 3.01%
